The campaign covered roughly 39,000 compounds. About 3,300 (8.5%) were called active. Shown is part of a subset that was picked to be rich in actives.
Test system: HepG2
Assay: cytotoxicity call (relative viability < 0.9)
Details: 10 µM

SMILES | cytotoxicity call
C[C@@H]1CN([C@@H](C)CO)C(=O)c2cccc(NC(=O)c3ccc(-c4nccs4)cc3)c2O[C@@H]1CN(C)Cc1ccc(-c2ccccc2)cc1 | active
C[C@@H]1CCCCO[C@@H](CN(C)S(C)(=O)=O)[C@@H](C)CN([C@H](C)CO)C(=O)c2cc(NC(=O)c3ccncc3)ccc2O1 | inactive
CN(C)CCCNC(=O)[C@H]1[C@H](CO)[C@H]2Cn3c(ccc(-c4ccncc4)c3=O)[C@@H]1N2C(=O)C1CC1 | inactive
CN(C)c1ccc2nc3ccc(N(C)C)cc3[s+]c2c1.O.[Cl-] | active
COc1ccc(S(=O)(=O)N(C)C[C@@H]2Oc3ccc(NC(=O)C4CC4)cc3C(=O)N([C@@H](C)CO)C[C@@H]2C)cc1 | inactive
COCC#Cc1ccc2c(c1)O[C@@H](CN(C)S(=O)(=O)c1ccc(C)cc1)[C@H](C)CN([C@@H](C)CO)S2(=O)=O | inactive
C[C@@H]1CCCCO[C@@H](CN(C)C(=O)c2ccccc2)[C@@H](C)CN([C@@H](C)CO)C(=O)c2cc(NC(=O)NC3CCCCC3)ccc2O1 | inactive
C[C@H](CO)N1C[C@H](C)[C@H](CN(C)Cc2ccc(-c3ccccc3)cc2)Oc2ccc(NC(=O)CCCCCC(=O)Nc3ccccc3N)cc2C1=O | active
Cc1noc(C)c1S(=O)(=O)N(C)C[C@@H]1OCCCC[C@H](C)Oc2ccc(NC(=O)Nc3ccc(C(F)(F)F)cc3)cc2C(=O)N([C@H](C)CO)C[C@H]1C | inactive
C[C@H]1CCCCO[C@@H](CN(C)C(=O)Nc2cccc3ccccc23)[C@@H](C)CN([C@@H](C)CO)C(=O)c2cc(NC(=O)c3ccncc3)ccc2O1 | inactive
Cc1noc(C)c1S(=O)(=O)Nc1ccc2c(c1)C(=O)N([C@@H](C)CO)C[C@H](C)[C@@H](CN(C)Cc1ccccc1)OCCCC[C@@H](C)O2 | inactive
C[C@H]1CN([C@@H](C)CO)C(=O)c2cc(NC(=O)Cc3ccccc3)ccc2O[C@@H]1CN(C)S(=O)(=O)c1cn(C)cn1 | inactive
C/C=C/c1ccc2c(c1)O[C@H](CN(C)S(=O)(=O)c1ccccc1OC)[C@@H](C)CN([C@H](C)CO)S2(=O)=O | inactive
CCCCc1oc2ccc(NS(C)(=O)=O)cc2c1C(=O)c1ccc(OCCCN(CCCC)CCCC)cc1 | active
C[C@@H]1CCCCO[C@H](CN(C)S(=O)(=O)c2ccccc2)[C@H](C)CN([C@@H](C)CO)C(=O)c2cc(NC(=O)NC3CCCCC3)ccc2O1 | inactive
C[C@H]1CN([C@@H](C)CO)C(=O)c2cc(NC(=O)Nc3ccc(C(F)(F)F)cc3)ccc2O[C@H]1CN(C)C(=O)Nc1ccc(F)cc1 | inactive
COc1ccc(COC[C@]23N=C4SCCCN4[C@H](c4ccccc4O2)[C@H]3COC(=O)c2ccccc2)cc1 | inactive
COc1ccc(CN(C)C[C@@H]2OCCCC[C@@H](C)Oc3ccc(NC(=O)Nc4ccc(F)cc4)cc3C(=O)N([C@H](C)CO)C[C@H]2C)cc1 | active
C[C@@H]1CCCCO[C@@H](CN(C)C(=O)Nc2cccc3ccccc23)[C@H](C)CN([C@@H](C)CO)C(=O)c2cc(NC(=O)Nc3ccc(F)cc3)ccc2O1 | inactive
C[C@@H]1CCCCO[C@@H](CN(C)S(=O)(=O)c2ccc(Cl)cc2)[C@@H](C)CN([C@@H](C)CO)C(=O)c2cc(NC(=O)Nc3cccc4ccccc34)ccc2O1 | active
COc1ccc(CN(C)C[C@H]2OCCCC[C@@H](C)Oc3ccc(NC(=O)Nc4ccc(F)cc4)cc3C(=O)N([C@@H](C)CO)C[C@@H]2C)cc1 | active
C[C@H]1CN([C@@H](C)CO)C(=O)c2cc(NS(=O)(=O)c3ccc(F)cc3)ccc2O[C@@H]1CN(C)S(=O)(=O)c1ccc(F)cc1 | inactive

SMILES | cytotoxicity call
Cc1noc(C)c1S(=O)(=O)Nc1ccc2c(c1)CC(=O)N([C@@H](C)CO)C[C@@H](C)[C@@H](CN(C)C(=O)NC1CCCCC1)O2 | inactive
COc1cccc(S(=O)(=O)Nc2ccc3c(c2)C(=O)N(C)C[C@H](OC)[C@H](C)CN(C(=O)Cc2cccnc2)[C@@H](C)CO3)c1 | inactive
C[C@H]1CN([C@@H](C)CO)C(=O)c2cc(C#Cc3cccnc3)cnc2O[C@H]1CN(C)S(=O)(=O)c1ccccc1F | inactive
C[C@H](CO)N1C[C@H](C)[C@@H](CN(C)Cc2ccc3c(c2)OCO3)Oc2ccc(NC(=O)Cn3cnnn3)cc2C1=O | inactive
C[C@H](CO)N1C[C@H](C)[C@@H](CN(C)S(=O)(=O)c2ccc(Cl)cc2)Oc2ccc(NS(=O)(=O)c3cn(C)cn3)cc2C1=O | inactive
COc1ccc(CN(C)C[C@@H]2Oc3c(NS(=O)(=O)c4cn(C)cn4)cccc3C(=O)N([C@H](C)CO)C[C@H]2C)cc1 | inactive
C[C@@H]1COCCC(=O)N1 | inactive
Cc1ccc(CSc2nnc(CCN)o2)cc1 | active
COc1ccc(NC(=O)Nc2ccc3c(c2)C(=O)N([C@H](C)CO)C[C@H](C)[C@H](CN(C)Cc2ccncc2)OCCCC[C@H](C)O3)cc1 | inactive
C[C@@H]1CCCCO[C@H](CN(C)C(=O)Nc2cccc3ccccc23)[C@@H](C)CN([C@H](C)CO)C(=O)c2cc(NS(=O)(=O)c3ccc(F)cc3)ccc2O1 | active
Cc1noc(C)c1NC(=O)N(C)C[C@@H]1Oc2ccc(NS(=O)(=O)c3c(C)noc3C)cc2C(=O)N([C@H](C)CO)C[C@@H]1C | inactive
C/C=C/C(=O)N1CCC=CC1=O | inactive
O=C(C[C@@H]1CC[C@H]2[C@@H](COC[C@@H](O)CN2C(=O)Nc2ccc(Cl)c(Cl)c2)O1)NCc1ccncc1 | inactive
C[C@@H]1CN([C@H](C)CO)C(=O)c2cc(NC(=O)Nc3ccc(F)cc3)ccc2O[C@@H]1CN(C)CC1CCCCC1 | inactive
COc1ccc(CN(C)C[C@@H]2OCCCC[C@H](C)Oc3ccc(NS(=O)(=O)c4ccc(Cl)cc4)cc3C(=O)N([C@H](C)CO)C[C@@H]2C)cc1 | active
COc1ccc(S(=O)(=O)Nc2ccc3c(c2)CC(=O)N([C@@H](C)CO)C[C@H](C)[C@@H](CN(C)S(=O)(=O)c2cccs2)O3)cc1 | inactive
COc1cccc(CN(C)C[C@@H]2OCc3ccccc3-c3c(n(C)c4ccccc34)C(=O)N([C@H](C)CO)C[C@H]2C)c1 | inactive
C[C@@H]1CN([C@@H](C)CO)C(=O)c2cc(Br)cnc2O[C@H]1CN(C)C(=O)CCN1CCCCC1 | inactive
COc1cccc(S(=O)(=O)Nc2ccc3c(c2)OC[C@H](C)N(C(=O)Cc2cccnc2)C[C@H](C)[C@@H](OC)CN(C)C3=O)c1 | inactive
COCC(=O)N(C)C[C@H]1Oc2cc(C#CC(C)(C)O)ccc2S(=O)(=O)N([C@H](C)CO)C[C@@H]1C | inactive
CCC(=O)NCc1nccc(N(C)C)n1 | inactive
COc1ccc(NC(=O)N(C)C[C@@H]2OCCCC[C@@H](C)Oc3ccc(NC(=O)Nc4cccc5ccccc45)cc3C(=O)N([C@H](C)CO)C[C@@H]2C)cc1 | inactive

SMILES | cytotoxicity call
C[C@H]1CN([C@@H](C)CO)C(=O)Cc2cc(NC(=O)Cc3ccccc3)ccc2O[C@@H]1CN(C)Cc1ccc(-c2ccccc2)cc1 | inactive
COc1ccc(NC(=O)Nc2ccc3c(c2)C(=O)N([C@@H](C)CO)C[C@@H](C)[C@H](CN(C)Cc2ccc(C(F)(F)F)cc2)OCCCC[C@H](C)O3)cc1 | inactive
Cc1ccc(S(=O)(=O)N(C)C[C@@H]2OCCCC[C@@H](C)Oc3ccc(NC(=O)Nc4ccc5c(c4)OCO5)cc3C(=O)N([C@@H](C)CO)C[C@@H]2C)cc1 | inactive
Cc1ccc(S(=O)(=O)Nc2ccc3c(c2)C(=O)N([C@H](C)CO)C[C@@H](C)[C@H](CN(C)Cc2ccc(Cl)c(Cl)c2)O3)cc1 | inactive
C[C@H](CO)N1C[C@H](C)[C@H](CN(C)Cc2ccc(C(=O)Nc3ccccc3N)cc2)Oc2ccc(NS(=O)(=O)c3cn(C)cn3)cc2CC1=O | inactive
CC(C)NC(=O)Nc1ccc2c(c1)CC(=O)N([C@@H](C)CO)C[C@H](C)[C@@H](CN(C)S(=O)(=O)c1ccc(F)cc1)O2 | inactive
COC(=O)C[C@@H]1CC[C@H]2[C@H](COc3ccc(NS(=O)(=O)c4ccccc4Cl)cc3C(=O)N2C)O1 | inactive
COC(=O)C1=C2CC[C@H](CO)NC(=O)N[C@H](Cc3ccccc3)C(=O)NCc3cn(nn3)C[C@H](Cc3ccccc3)NC(=O)c3oc(c(C(=O)OC)c3C(=O)OC)CC[C@H](CO)NC(=O)N[C@H](Cc3ccccc3)C(=O)NCc3cn(nn3)C[C@H](Cc3ccccc3)NC(=O)C(=C1C(=O)OC)O2 | inactive
C[C@@H]1CN([C@@H](C)CO)C(=O)c2cccc(NC(=O)NC3CCCCC3)c2O[C@@H]1CN(C)C(=O)Nc1ccc(C(F)(F)F)cc1 | inactive
C[C@@H]1CN([C@@H](C)CO)C(=O)c2cccc(NC(=O)Nc3cccc4ccccc34)c2O[C@H]1CN(C)C(=O)Nc1ccc(C(F)(F)F)cc1 | active
CO[C@H]1CN(C)C(=O)c2cc(NC(=O)Nc3ccccc3)ccc2OC[C@@H](C)N(C(=O)CN(C)C)C[C@H]1C | inactive
COc1ccc(NC(=O)Nc2ccc3c(c2)C(=O)N([C@H](C)CO)C[C@H](C)[C@@H](CN(C)Cc2ccncc2)OCCCC[C@@H](C)O3)cc1 | inactive
C[C@H](CO)N1C[C@H](C)[C@@H](CN(C)C(=O)c2cccnc2)Oc2cc(-c3cccc(C#N)c3)ccc2S1(=O)=O | inactive
COc1ccc(CN(C)C[C@@H]2OCCCC[C@@H](C)Oc3ccc(NS(=O)(=O)c4ccc(C)cc4)cc3C(=O)N([C@H](C)CO)C[C@@H]2C)cc1 | inactive
Nc1nc(=O)c2[nH]c(=O)c(=O)[nH]c2[nH]1 | inactive
C[C@@H]1CN([C@@H](C)CO)C(=O)c2cc(NC(=O)NC3CCCCC3)ccc2O[C@@H](C)CCCCO[C@@H]1CN(C)Cc1ccncc1 | inactive
Cn1cnc(S(=O)(=O)N2C[C@@H](O)COC[C@H]3O[C@H](CC(=O)NCc4cc(F)cc(F)c4)CC[C@@H]32)c1 | inactive
COc1ccc(S(=O)(=O)Nc2ccc3c(c2)C(=O)N([C@@H](C)CO)C[C@@H](C)[C@@H](CN(C)C(=O)Nc2cccc4ccccc24)OCCCC[C@@H](C)O3)cc1 | inactive
O=P(O)(O)C(Cl)(Cl)P(=O)(O)O | active
C#CC1(O)CCC2C3CCc4cc(OC5CCCC5)ccc4C3CCC21C (stereo not given) | inactive
Cn1cccc1C(=O)NCc1cn2c(n1)CN(S(C)(=O)=O)CC2 | inactive
